From PubChem BioAssay (EPA / NIEHS)
Several values for one entry are separate records, joined by “and”; a condition that tells them apart may be missing. Equal entries are not always repeated. More than one record can exist for a structure, and the calls need not agree. Activity calls are given as the source filed them. How the source made its calls: active means hit-call score of the fitted dose curve at least 0.9, where 1 is the maximum; inactive means score below 0.9.

Read-out: Intercellular Adhesion Molecule 1 (ICAM1), ICAM1 (gene 3383)
Test: BSK_3C_ICAM1: BioMAP Diversity Plus: 3C Assay for Intercellular Adhesion Molecule 1 (ICAM1) Biomarker Activity (AID 2283003)
Settings: primary human endothelial cells (HUVEC); actives raise or lower the signal
Protocol: BSK_3C is a cell-based, multiplexed-readout assay that uses umbilical vein endothelium, a human vascular primary cell, with measurements taken at 24 hours after chemical dosing in a 96-well plate.BSK_3C_ICAM1 is an assay component measured in the BSK_3C assay. It measures ICAM-1 antibody related to regulation of gene expression using ELISA technology.Data from the assay component BSK_3C_ICAM1 was analyzed into 1 assay endpoint. This assay endpoint, BSK_3C_ICAM1, was analyzed with bidirectional fitting relative to DMSO as the negative control and baseline of activity. Using a type of binding reporter, gain or loss-of-signal activity can be used to understand changes in the signaling as they relate to the gene ICAM1. Furthermore, this assay endpoint can be referred to as a primary readout, because this assay has produced multiple assay endpoints where this one serves a signaling function. To generalize the intended target to other relatable targets, this assay endpoint is annotated to the cell adhesion molecules intended target family, where the subfamily is Immunoglobulin CAM.
The levels of cell surface (or secreted, indicated by the prefix "s") biomarker endpoints were measured by ELISA. Overt cytotoxicity to cells in confluent adherent cultures (all systems other than the BT system) was assessed by measuring total protein levels using sulforhodamine B (SRB) staining in parallel cultures at the time of biomarker measurements, indicated as SRB endpoints. For proliferation assays for adherent cell types, individual cell types are cultured at sub-confluence and relative cell numbers quantified by SRB staining at time points optimized for each system (48 h: 3C and CASM3C systems; 72 h: BT and HDF3CGF systems; 96 h: SAg system). SRB was performed by staining cells with 0.1% SRB after fixation with 10% TCA and reading wells at 560 nm.Viability and proliferation of PBMC (T cells) was quantified by Alamar Blue reduction for the SAg and BT systems. For PBMC viability (referred to as PBMC Cytotoxicity within the assay endpoint names), cells were plated (75,000/well in a 96-well plate) and then chemical samples added for 1 h before addition of activators, SEB and TSST-1 (20 ng/mL final concentration each). Cells were incubated for 90 h. Then, Alamar Blue (20 uL/well) (Invitrogen, Cat DAL1100) was added for 6 h, and the plates were read with a fluorescence microplate reader at 546/580 nm (excitation/emission). For PBMC proliferation, cells were plated and activated as above but incubated for only 16 h prior to addition of Alamar Blue. Plates were read after 6 h.

Row | Compound | outcome | AC50
1 | CCOC(=O)C1=NOC(c2ccccc2)(c2ccccc2)C1 | inactive | 
2 | Clc1cc(Cl)c(Cl)c(Cl)c1Cl | inactive | 
3 | C=CC(=O)OCCCCCCOC(=O)C=C |  | 29.3 µM (active)
4 | CCCCCCOC(=O)CCCCC(=O)OCCCCCC | inactive | 
5 | C=CC(=O)OCC(C)OCC(C)OCC(C)OC(=O)C=C (stereo not given) |  | 28.2 µM (active)
6 | CCOC(=O)/C=C\C(=O)OCC | inactive | 
7 | CCNc1nc(NC(C)(C)C)nc(OC)n1 | inactive | 
8 | CC(c1cc(C(C)(C)C)cc(C(C)(C)C)c1O)c1cc(C(C)(C)C)cc(C(C)(C)C)c1O | inactive | 
9 | C=CC(=O)OCCCCCCCC(C)C | inactive | 
10 | CCC1(C)C(=O)N(Cl)C(=O)N1Cl (stereo not given) | inactive | 
11 | O=C1CCCCCCCCCCCN1 | inactive | 
12 | Oc1ccccc1Cc1ccccc1O | inactive | 
13 | c1ccc(Nc2cccc3ccccc23)cc1 | inactive | 32.6 µM (active)
14 | c1ccc2c(c1)[nH]c1ccccc12 | inactive | 
15 | O=C1CCCCCCCCCCC1 | inactive | 
16 | C=CCCCCCCCCC=O | inactive | 
17 | CCCCCCC=O | inactive | 
18 | O=C(Oc1ccccc1)c1ccccc1C(=O)Oc1ccccc1 | inactive | 
19 | CCCC(C)C(=O)OCC (stereo not given) | inactive | 
20 | CC1(C)CC(O)CC(C)(C)N1[O] | inactive | 

Row | Compound | outcome | AC50
21 | CC/C=C\C/C=C\C/C=C\CCCCCCCC(=O)OC |  | 29.7 µM (active)
22 | Cc1c(O)cccc1O | inactive | 
23 | CC(C)[N+](C)(CCOC(=O)C1c2ccccc2Oc2ccccc21)C(C)C | inactive | 
24 | CC/C=C\CCOC(=O)c1ccccc1O |  | 31.3 µM (active)
25 | CC(Cl)COP(=O)(OCC(C)Cl)OCC(C)Cl (stereo not given) | inactive | 
26 | COc1ccc(C(=O)c2ccccc2)c(O)c1 | inactive | 
27 | CCCCCCCO | inactive | 
28 | CCCCCCCCCCCC(C)=O |  | 32.5 µM (active)
29 | CCCCCC1=CCCC1=O | inactive | 
30 | O=C(O)C(F)(F)C(F)(F)C(F)(F)C(F)(F)C(=O)O | inactive | 
31 | C[N+](C)(C)CCCNS(=O)(=O)C(F)(F)C(F)(F)C(F)(F)C(F)(F)C(F)(F)C(F)(F)C(F)(F)C(F)(F)F | inactive | 
32 | CCCCC1C(=O)N(c2ccccc2)N(c2ccccc2)C1=O | inactive | 
33 | c1ccc2sc(SSN3CCOCC3)nc2c1 |  | 20 µM (active)
34 | C1CNCCN1 | inactive | 
35 | Fc1ccc(Br)cc1 | inactive | 
36 | CC=C(C)C=CC=C(C)C | inactive | 
37 | CC=C(C)C(C)=O | inactive | 
38 | O=C(Cl)c1c(Cl)c(Cl)c(C(=O)Cl)c(Cl)c1Cl | inactive | 
39 | COc1ccc(C(=O)/C(Br)=C\C(=O)O)cc1 |  | 32.2 µM (active) and 33.3 µM (active)
